The assay concerns Fibrinogen (Alexa647-labelled). The assay can be described thus: fibrinogen binders on compound microarrays, profiling panel, artefact control for SMM control-protein annotation, biochemical, small-molecule microarray, 635/667 nm fluorescence (AID 1131).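 Note: z-score merges 667 nm fluorescence with per-spot signal-to-noise over triplicate slides.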 The following applies: fibrinogen-A647 binding fluorescence, higher = more signal.
Compound `CC(C)[C@@H](OCc1ccccc1)[C@H](C)C=NOC[C@@H](O)COCc1ccco1` yielded a composite z-score of -1.75.

`CC(C)(C)N1C(=O)[C@H]2[C@H]3[C@H](O)C=CC(=O)[C@@H]3CC[C@H]2C1=O` returned a composite z-score of 0.347. In the case of `CCOC(=O)[C@H](CC(C)C)NC(=O)CCC1CC(OC(=O)NCc2cccc3ccccc23)CC2(CCCC(COC(=O)NCCOC)O2)O1` (stereo partly specified), the composite z-score amounted to 0.959. The same measure for `Cc1ccc(S(=O)(=O)n2c3ccccc3c3nnc(C(=O)c4ccccc4)nc32)cc1`: -1.08; for `CCN1C(=O)[C@H]2[C@H]3[C@H](O)[C@H](O)CC(=NOC[C@H]4O[C@H](c5ccccc5)C=C[C@@H]4Oc4ccc(OC)cc4)[C@@H]3CC[C@H]2C1=O`: 0.894. The same measure for `Cc1cc2c(c(=O)o1)[C@@H](O)[C@H]1O[C@H]1C2=O`: -0.116; for `C#CCCCON=C1C[C@@H](O)[C@@H](O)[C@@H]2[C@@H]3C(=O)N(c4cccc(Oc5ccccc5)c4)C(=O)[C@@H]3CC[C@H]12`: -1.13. The same measure for `CC(CCN1CCc2nc(-c3ccccc3)c(-c3ccccc3)cc2C1)=NOC[C@@H](O)[C@H]1O[C@@H]2OC(C)(C)O[C@@H]2[C@H]1O`: 0.925; for `CC(CCN1CCc2nc(-c3ccccc3)c(-c3ccccc3)cc2C1)=NOC[C@@H](O)COCc1ccco1`: 0.19; for `CSCC[C@@H]1NC(=O)CC=C[C@@H](C)COC(=O)[C@@H](C)COC1=O`: -2.46. As for `CC(=O)Nc1ccc([C@@H]2N[C@H](C(=O)O)CC[C@H]2C)cc1`, the composite z-score was determined as 0.669. `C#CCCCON=C1[C@H]2CCn3c(=O)n(-c4ccccc4)c(=O)n3[C@H]2[C@H](O)[C@@H]2O[C@H]12` had a composite z-score of 0.436.

In turn, `COC(=O)[C@@H]1CC[C@H](C)[C@@H](c2ccc(C)cc2)N1C(=O)c1ccc(C=NOC[C@@H](C)[C@H](OCc2ccccc2)C(C)C)cc1` yielded a composite z-score of 0.857.

With `CCOC(=O)[C@H](Cc1ccccc1)NC(=O)CCC1CC(OC(=O)NCc2cccc3ccccc23)CC2(CCCC(COC(=O)NCCC(C)C)O2)O1` (stereo partly specified), the composite z-score amounted to 0.604. As for `C=CC[C@@H]1C=C[C@H](ON=C2[C@H]3CCn4c(=O)n(-c5ccccc5)c(=O)n4[C@H]3[C@H](O)[C@@H]3O[C@H]23)[C@@H](CO)O1`, the figure is 0.626.

The compound `CCOC(=O)[C@H](CC(C)C)NC(=O)CCC1CC(OC(=O)NCc2cccc3ccccc23)CC2(CCCC(COC(=O)NCCOc3ccccc3)O2)O1` (stereo partly specified) came in with a composite z-score of 0.959.

Turning to `C[C@@H](c1ccccc1)N1C(=O)[C@H]2[C@H]3[C@H](O)[C@H](O)CC(=NOCc4ccccc4)[C@H]3CC[C@H]2C1=O`, the composite z-score worked out at 0.823. The same measure for `CCCNC(=O)OC[C@H]1O[C@H](CCON=C(C)CCN2CCc3nc(CC)c(CC)cc3C2)C=C[C@@H]1Oc1ccc(OC)cc1`: 0.564; for `CCCNC(=O)OC[C@H]1O[C@H](CCON=C(C)C)C=C[C@@H]1Oc1ccc(OC)cc1`: 0.448; for `CC(=O)O[C@H]1C2=CO[C@H](C)[C@H]3[C@H]4C5=C([C@H](O)[C@H]6O[C@H]6C5=O)[C@H](OC4C)[C@@]23C(=O)[C@@H]2O[C@@H]21` (stereo partly specified): -0.331. The same measure for `C=CC[C@@H]1C=C[C@H](ON=C[C@@H](C)[C@H](OCc2ccccc2)C(C)C)[C@@H](CO)O1`: -1.67; for `COC(=O)CC=C[C@@H](C)[C@@H](C=NOC(C)CN1CCCc2nc(C)c(C)cc21)OC` (stereo partly specified): 0.233. As for `CC(CCN1CCCCc2nc(C)c(C)cc21)=NOC[C@@H](C)[C@H](OCc1ccccc1)C(C)C`, the figure is -2.81; as for `CON=C(C)CCC(=O)OC[C@H]1O[C@H](c2ccccc2)C=C[C@@H]1Oc1ccc(OC)cc1`, -0.45. In turn, `CON=CC[C@@H]1C=C[C@H](OC(C)=O)[C@@H](COC(C)=O)O1` came in with a composite z-score of -0.146.

In turn, `Cn1c(=O)n2n(c1=O)[C@H]1[C@H](O)[C@@H]3O[C@@H]3C(=O)[C@H]1CC2` gave a composite z-score of 0.289.

As to `COc1ccc(COC(=O)NN=C2C[C@@H](O)[C@@H](O)[C@@H]3[C@@H]4C(=O)N(Cc5ccccc5)C(=O)[C@@H]4CC[C@H]23)cc1`, the composite z-score was -0.519. With `C#CCCCON=C1C[C@@H](O)[C@@H](O)[C@@H]2[C@@H]3C(=O)N(C(C)(C)C)C(=O)[C@@H]3CC[C@@H]12`, the composite z-score stood at 0.139. As for `C[C@@H](c1ccccc1)N1C(=O)[C@H]2[C@H]3[C@H](O)[C@H](O)CC(=NO[C@@H]4O[C@H](CO)[C@@H](O)[C@H](O)[C@H]4O)[C@H]3CC[C@H]2C1=O`, the figure is 0.318; as for `CCOC(=O)CCN1C(=O)[C@H]2[C@H]3[C@H](O)[C@H](O)CC(=NOCc4ccccc4)[C@H]3CC[C@H]2C1=O`, 0.658. The same measure for `CO[C@H]1COC(=O)[C@@H](C)COC(=O)[C@H](COCc2ccccc2)NC(=O)CC=C[C@H]1C`: -0.785.

On to `COc1cccc([C@H]2Oc3ccc(OC)cc3C(=NO[C@@H]3O[C@H](COC(C)=O)[C@@H](OC(C)=O)[C@H](OC(C)=O)[C@H]3OC(C)=O)[C@@H]2O)c1`, for which the composite z-score was -0.339. As for `CCOC(=O)[C@H](CC(C)C)NC(=O)CCC1CC(OC(=O)NCc2ccc3c(c2)OCO3)CC2(CCCC(COC(=O)NCc3cccc(C(F)(F)F)c3)O2)O1` (stereo partly specified), the figure is -0.092. `CCN1C(=O)[C@H]2[C@H]3[C@H](O)[C@H](O)CC(=NOCC(C)C)[C@@H]3CC[C@H]2C1=O` registered a composite z-score of 0.231. The same measure for `COC(=O)[C@H](C)NC(=O)CCC1CC(OC(=O)NCCc2ccc(F)cc2)CC2(CCCC(COC(=O)NCCC(C)C)O2)O1` (stereo partly specified): 0.939; for `C=CC[C@@H]1C=C[C@H](ON=C(C)CCN2CCc3nc(-c4ccccc4)c(-c4ccccc4)cc3C2)[C@@H](CO)O1`: 0.727.

The values are drawn from PubChem BioAssay.
